Several values for one entry are separate records, joined by “and”; a condition that tells them apart may be missing. Identical values can stand only once. Inconclusive results are not listed. Activity calls are given as the source filed them.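 Rule for the calls, unless noted: active = compounds whose cell count with miR-34 switched on is under 0.7 times the count with it off; inactive = the rest.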
How the values were obtained:
[1] = stimulators of nuclear beta-catenin in C2C12, primary screen, imaging, WNT3A-conditioned medium, mouse C2C12, NPC library (AID 1117326; in the data active = nuclear beta-catenin stimulation mostly above about 4.2%, no sharp cut-off; inactive = mostly below about 10%; note: reference of the scale not given here); settings: stronger effect = higher value
[2] = stimulators of insulin release from INS-1E, primary screen, cell-based, 5 mM glucose, NPC library (AID 1117329;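 active = compound raises insulin release from rat beta cells at 5 mM glucose, no numeric limit stated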; note: reference of the scale not given here); settings: rat INS-1E insulin secretion, at 10 µM, stronger effect = higher value
[3] = growth inhibition of GSK3B-pretreated HCT116 cells – cell-based, CellTiter-Glo, 0.2 to 20 µM (AID 1117336;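 active = compounds lowering colon cancer cell viability after pretreatment blocking the GSK3B kinase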); settings: HCT116 viability after GSK3B inhibitor, at 20 µM, stronger effect = higher value
[4] = inhibition of endothelial tube formation, primary screen, imaging, VEGF stimulated, CD31 staining, tube area, NPC library (AID 1117340;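 active = compound that reduces growth-factor-driven endothelial tube area in a mixed cell culture, no cutoff stated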); settings: VEGF-stimulated ADSC/ECFC co-culture, at 10 µM, stronger effect = higher value
[5] = glucagon-like peptide 1 release enhancers, primary assay, NCI-H716 cell line, NPC library (AID 1117341;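 active = compound raises GLP1 secretion from the human gut endocrine cells, with no numeric limit stated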; note: reference of the scale not given here); settings: NCI-H716 cells, at 10 µM, stronger effect = higher value
[6] = HCT116 colon cancer cell growth inhibition, primary screen, CellTiter-Glo luminescence, NPC library (AID 1117342;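 active = compounds that lower survival of HCT116 colon cancer cells in the luminescence readout, no numeric limit stated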); settings: at 20 µM (top of the series)
[7] = CellTiter-Glo luminescent readout of SW480 viability loss, NPC library primary (AID 1117343;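 active = compounds that lower viability of the colon cancer cells in the luminescence readout, with no numeric limit stated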); settings: CellTiter-Glo luminescence; at 20 µM (top of the series) unless noted
[8] = decreased DLD-1 cellular survival, CellTiter-Glo luminescent readout, NPC compound collection, primary HTS (AID 1117346;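 active = compounds that lower survival of DLD-1 colon cancer cells in the luminescence readout, no cutoff given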); settings: DLD-1 viability, CellTiter-Glo luminescence; at 20 µM (top of the series)
[9] = test system: Aerobactin synthetase IucA (Klebsiella pneumoniae); assay: IucA aerobactin synthetase inhibitors, biochemical, Tocris library, absorbance (AID 1345561; call rule not given here;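 note: 100% = enzyme without compound and 0% = no enzyme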); settings: purified IucA enzyme assay, absorbance (OD) read-out; stronger effect = lower value;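 tested at 8 µM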
[10] = sensitizers of A549 cells to miR-34 induction, primary screen, imaging, A549 dox-inducible miR-34, nuclei and caspase counts (AID 1347080); settings: A549 miR-34 inducible, Hoechst nuclei count, 48 h
[11] = survival rescue of mitochondrial mutant cells in low glucose, primary screen, MELAS cybrids, Rieske KO mouse fibroblasts, CellTiter-Glo (AID 1508586;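 active = mean z-score across replicates of 1.96 or higher in either the MELAS or the Rieske mutant cell line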;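 note: z relative to plate mean and SD of compound and empty wells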)
[12] = viability rescue of complex I mutant cybrids, primary screen, cell-based, galactose medium, ATP luminescence (AID 1645843;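 active = z-score of at least 1.8 in each of two replicates, scored against plate mean and spread of sample wells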;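 note: positive z means more ATP and so rescue of galactose-driven cybrid death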); settings: complex I mutant cybrid cells, 72 h, stronger effect = higher value
[13] = liver-stage malaria parasite growth inhibition, primary screen, cell-based, HepG2, luciferase luminescence, HepG2 viability (AID 624349; in the data active = parasite load remaining mostly below about 12%, no sharp cut-off; inactive = mostly above about 10%;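 note: 100% = mean of DMSO negative control wells on the same plate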); settings: P. berghei liver stage in HepG2, luciferase luminescence, concentration not given here; parasite load remaining: stronger effect = lower value; viability: measured here: HepG2 viability without parasites
[14] = growth inhibition of DIPG glioma cells, dose response, cell-based, SU-DIPG-XVII, MIPE5.0, CellTiter-Glo, qHTS (AID 1347060; cut-off not given, nearly all actives have AC50 up to about 26 µM); settings: SU-DIPG-XVII viability, CellTiter-Glo ATP luminescence
[15] = SU-DIPG-XXV glioma cell viability, MIPE5.0 library, qHTS (AID 1347068; cut-off not given, nearly all actives have IC50 up to about 30 µM)
[16] = growth inhibition of DIPG glioma cells, dose response, cell-based, SU-DIPG-XIII, MIPE4.0, CellTiter-Glo, qHTS (AID 1347061; cut-off not given, nearly all actives have AC50 up to about 37 µM;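 note: cells exposed to compound for 48 hours before readout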); settings: SU-DIPG-XIII viability, CellTiter-Glo ATP luminescence
[17] = stronger effect = lower value, cell number ratio, induced over uninduced
[18] = measured here: relative caspase fold change +Dox/-Dox
[19] = measured here: total cells with miR-34 induction, stronger effect = lower value
[20] = measured here: total cells without miR-34 induction
[21] = MELAS cybrid survival, CellTiter-Glo 48 h, stronger effect = higher value
[22] = Rieske KO mouse fibroblast survival, CellTiter-Glo 72 h

O=C1c2ccccc2S(=O)(=O)N1CCCCN1CCN(c2ncccn2)CC1
nuclear beta-catenin stimulation ([1]; at 10 µM): -1.2% (inactive) | nuclear beta-catenin stimulation ([1]; stimulation, at 2 µM): 1.3% | insulin secretion stimulation [2]: 3.3% (inactive) | viability decrease [3]: -7% (inactive) | tube area decrease [4]: 4.9% (inactive) | GLP1 secretion stimulation [5]: -1.9% (inactive) | inhibition of viability [6]: 7.2% (inactive) | viability decrease (inhibition) [7]: -2.4% (active) | viability decrease (inhibition) [8]: -2.8% (inactive) | remaining activity [9]: 111% (inactive) | fold change [10, 17]: 0.855 (inactive) | fold change [10, 18]: 1.78 | cell count [10, 19]: 8330 | cell count [10, 20]: 9750 | z-score [11, 21]: -0.295 (inactive) | z-score [11, 22]: -0.0604 | z-score [12]: 0.135 (inactive)

COCCOC(=O)C1=C(C)NC(C)=C(C(=O)OC/C=C/c2ccccc2)C1c1cccc([N+](=O)[O-])c1 (stereo not given)
parasite load remaining [13]: 41.2% (inactive) | viability [13]: 106% | nuclear beta-catenin stimulation ([1]; at 10 µM): 2.6% (inactive) | nuclear beta-catenin stimulation ([1]; stimulation, at 2 µM): 0.8% | insulin secretion stimulation [2]: -0.8% (inactive) | viability decrease [3]: 77.2% (active) | tube area decrease [4]: 104% (active) | GLP1 secretion stimulation [5]: -1.2% (inactive) | inhibition of viability [6]: 77% (active) | viability decrease (inhibition) [7]: 87.1% (active) | viability decrease (inhibition) [8]: 86.4% (active) | remaining activity [9]: 100% (inactive) | fold change [10, 17]: 1.33 (inactive) and 0.874 (inactive) and 0.908 (inactive) | fold change [10, 18]: 0.592 and 1.2 and 1.19 | cell count [10, 19]: 2620 and 3270 and 8480 | cell count [10, 20]: 1970 and 3740 and 9340 | z-score [11, 21]: 0.948 (inactive) and 0.937 (inactive) | z-score [11, 22]: 1.43 and 0.674 | z-score [12]: -1.04 (inactive) and -0.7 (inactive) and -0.745 (inactive)

CN(C(=O)c1c(O)c2ccccc2n(C)c1=O)c1ccccc1
nuclear beta-catenin stimulation ([1]; at 10 µM): 0.7% (inactive) | nuclear beta-catenin stimulation ([1]; stimulation, at 2 µM): 0.9% | insulin secretion stimulation [2]: 4.4% (inactive) | viability decrease [3]: 2.2% (inactive) | tube area decrease [4]: -6.9% (inactive) | GLP1 secretion stimulation [5]: 0.6% (inactive) | inhibition of viability [6]: -2.7% (inactive) | viability decrease (inhibition) [7]: 1.1% (inactive) | viability decrease (inhibition) [8]: -45.2% (inactive) | remaining activity [9]: 121% (inactive) | outcome [14]: inactive | outcome [15]: inactive | fold change [10, 17]: 0.967 (inactive) | fold change [10, 18]: 0.749 | cell count [10, 19]: 8780 | cell count [10, 20]: 9070 | z-score [12]: -0.335 (inactive)

C[C@@H](CN1CC(=O)NC(=O)C1)N1CC(=O)NC(=O)C1
nuclear beta-catenin stimulation ([1]; at 10 µM): 9.7% (inactive) | nuclear beta-catenin stimulation ([1]; stimulation, at 2 µM): 13.9% | insulin secretion stimulation [2]: 5.3% (inactive) | viability decrease [3]: 70.9% (active) | tube area decrease [4]: 37.9% (inactive) | GLP1 secretion stimulation [5]: -2.7% (inactive) | inhibition of viability [6]: 62% (active) | viability decrease (inhibition) [7]: 53.1% (active) | viability decrease (inhibition) [8]: 47.2% (inactive) | remaining activity [9]: 106% (inactive) | outcome [16]: inactive | outcome [15]: inactive | fold change [10, 17]: 0.977 (inactive) | fold change [10, 18]: 1.07 | cell count [10, 19]: 8720 | cell count [10, 20]: 8920 | z-score [12]: 0.075 (inactive)

FC(F)(F)c1ccccc1-n1ccnc1
nuclear beta-catenin stimulation ([1]; at 10 µM): 1.3% (inactive) | nuclear beta-catenin stimulation ([1]; stimulation, at 2 µM): -0.4% | insulin secretion stimulation [2]: 1.7% (inactive) | viability decrease [3]: 2% (inactive) | tube area decrease [4]: -7.9% (inactive) | GLP1 secretion stimulation [5]: -1.9% (inactive) | inhibition of viability [6]: 2.03% (inactive) | viability decrease (inhibition) [7]: -83.5% (inactive) | viability decrease (inhibition) [8]: 4.5% (inactive) | remaining activity [9]: 102% (inactive) | fold change [10, 17]: 0.976 (inactive) and 0.948 (inactive) and 0.969 (inactive) | fold change [10, 18]: 1.92 and 1.05 and 0.962 | cell count [10, 19]: 9410 and 5980 and 9120 | cell count [10, 20]: 9640 and 6310 and 9410 | z-score [12]: 0.425 (inactive) and 1.96 (inactive)

Source: PubChem BioAssay
